Measurements taken from PubChem BioAssay (EPA / NIEHS).
Active and inactive are the calls of the source. The calls were made as follows: active = hit-call score of the fitted dose curve at least 0.9, where 1 is the maximum; inactive = score below 0.9.

Experiment: ATG_PPRE_CIS: Attagene CIS-FACTORIAL HepG2 Assay for human Peroxisome Proliferator-activated Response Element (PPRE) (AID 2282958)
Settings: HepG2 PPRE cis-element reporter, Attagene transcription factor profiling; actives raise or lower the signal
Protocol: ATG_CIS is a cell-based, multiplexed-readout assay that uses HepG2, a human liver cell line, with measurements taken at 24 hours after chemical dosing in a 24-well plate.ATG_PPRE_CIS is one of 52 assay component(s) measured or calculated from the ATG_CIS assay. It is designed to make measurements of mRNA induction, a form of inducible reporter, as detected with fluorescence intensity signals by Reverse transcription polymerase chain reaction (RT-PCR) and Capillary electrophoresis technology.Data from the assay component ATG_PPRE_CIS was analyzed into 1 assay endpoint. This assay endpoint, ATG_PPRE_CIS, was analyzed with bidirectional fitting relative to DMSO as the negative control and baseline of activity. Using a type of inducible reporter, measures of mRNA for gain or loss-of-signal activity can be used to understand the reporter gene at the transcription factor-level as they relate to the gene PPARA and PPARD and PPARG. Furthermore, this assay endpoint can be referred to as a primary readout, because this assay has produced multiple assay endpoints where this one serves a reporter gene function. To generalize the intended target to other relatable targets, this assay endpoint is annotated to the nuclear receptor intended target family, where the subfamily is non-steroidal.
Human liver HepG2 cells are transiently transfected with multiple reporter transcription units (MRTUs) in 6-well plates using FuGene 6 reagent (Roche; 3 ml FuGene/1 mg DNA). The MRTU constructs are regulated by a cis-regulating element (promoter). […] A major difference between the CIS and TRANS system is that in CIS activities of endogenous TFs are measured, whereas the TRANS assay evaluates changes in activities of exogenous, chimeric NR-Gal4 proteins. […] At the end of 24 hour incubation, total RNA was isolated using TriZol reagent (Invitrogen). The isolated RNA is then reverse-transcribed using oligo(dT) primer and Mo-MLV reverse transcriptase (Invitrogen) with DNAse I (Ambion) treatment for 30 min. The one-tenth of the produced cDNA was amplified by PCR using Taq DNA polymerase (Invitrogen) and two reporter sequence-specific primers. The PCR products were fluorescently labeled by primer extension with 6-arboxyfluorescein (6-FAM) 5'-labeled reporter sequence-specific primer (2 min at 95 C, 20 s at 68 C and 10 min at 72 C) and these products were digested with 5U of HpaI (New England Biolabs) for 2h at 37 C. The fragments were purified using Qiaquick PCR columns (Qiagen), analyzed on an ABI 3130xL genetic analyzer (Applied Biosystems) with peak positions identified by using a set of X-rhodamine (ROX)-labeled MapMarker1000 molecular weight standards (BioVentures). The raw capillary electrophoresis data was processed using Attagraph software (Attagene).

SMILES | outcome | AC50
Oc1ccc(Cl)cc1C1CCCC1 | inactive | 
C=C1CC[C@H]2C[C@@H]1C2(C)C | inactive | 
CCCCCCCCCCCCCCCCCC[N+](C)(C)C |  | 6.2 µM (active)
C[Si](C)(C)O[Si](C)(C)O[Si](C)(C)C | inactive | 
CCC(C)NC(N)=O (stereo not given) | inactive | 
O=C(OCc1ccccc1)c1ccccc1 | inactive | 
O=C(CC(C(=O)OC1CCCCC1)S(=O)(=O)O)OC1CCCCC1 (stereo not given) | inactive | 
CCCCCCCC#N | inactive | 
c1cc(N(CC2CO2)CC2CO2)ccc1Cc1ccc(N(CC2CO2)CC2CO2)cc1 (stereo not given) | inactive | 
CCOc1ccc2c(c1)C(C)CC(C)(C)N2 (stereo not given) | inactive | 
O=C(Oc1ccccc1)c1ccccc1 | inactive | 
CCCCCC[C@@H](O)C/C=C\CCCCCCCC(=O)O |  | 45.7 µM (active)
NC(N)=Nc1nc(CSCCC(N)=NS(N)(=O)=O)cs1 | inactive | 
CC(C)CC(=O)O | inactive | 
CCCCNC(N)=O | inactive | 
CCCCCC1CCCC(=O)O1 (stereo not given) | inactive | 
COC(=O)c1ccccc1 | inactive | 
Cc1cc(C)c(S(=O)(=O)O)cc1N=Nc1cc(S(=O)(=O)O)c2ccccc2c1O | inactive | 
CC(C)CC(=O)CC(C)CC(C)C (stereo not given) | inactive | 
CCCCCCC1CCC(=O)O1 (stereo not given) | inactive | 

SMILES | outcome | AC50
CCCC(=O)OC/C=C(\C)CCC=C(C)C | inactive | 
COc1ccc2ccccc2c1 | inactive | 
Cc1cc(O)cc(C)c1Cl |  | 37.1 µM (active)
O=[N+]([O-])c1ccc2nc[nH]c2c1 | inactive | 
CCOC(=O)c1ccccc1 | inactive | 
OCCOCCOCCOCCOCCO | inactive | 
COCCCN | inactive | 
OCCN(CCO)c1cccc(Cl)c1 | inactive | 
CCCCCCCCCCC1CO1 (stereo not given) | inactive | 
COC(OC)C(C)c1ccccc1 (stereo not given) | inactive | 
CC(C)n1c(/C=C/[C@@H](O)C[C@@H](O)CC(=O)O)c(-c2ccc(F)cc2)c2ccccc21 |  | 36.3 µM (active)
O=C(C1CCCCC1)N1CC(=O)N2CCc3ccccc3C2C1 (stereo not given) | inactive | 
NC(=O)c1ccc([N+](=O)[O-])cc1Cl | inactive | 
CC1(C)S[C@@H]2[C@H](NC(=O)[C@H](N)c3ccccc3)C(=O)N2[C@H]1C(=O)O | inactive | 
O=C(O)c1cc(Cl)cc(Cl)c1O | inactive | 
CC1=C(CC(=O)O)c2cc(F)ccc2/C1=C\c1ccc(S(C)=O)cc1 (stereo not given) | inactive | 
Cc1ccnc(N)c1 | inactive | 
COc1ccccc1OCC(O)CO (stereo not given) | inactive | 
CNC(=C[N+](=O)[O-])NCCSCc1csc(CN(C)C)n1 | inactive | 
O=[N+]([O-])c1ccccc1C(F)(F)F | inactive | 
